The record followed here is PubChem BioAssay (EPA / NIEHS).

Calls of active or inactive are those of the source. The calls were made as follows: active = hit-call score of the fitted dose curve at least 0.9, where 1 is the maximum; inactive = score below 0.9.

Experiment [1] can be described thus: UKN5_HCS_SBAD2_cell_viability: Viability Assessment in the University of Konstanz (UKN) Leist Lab Neurite Outgrowth Assay in human iPSC-derived immature Dorsal Root Ganglia Neurons (UKN5) (AID 2284056). A digest of the protocol:
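iPSC-derived immature peripheral neurons (SBAD2) seeded on Matrigel with CHIR99021, SU5402 and DAPT, dosed 1 h later for 24 h. Viability from Hoechst H-33342 and calcein-AM live staining, high-content imaging; bidirectional fit versus DMSO.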

Experiment [2] in a line: UKN5_HCS_SBAD2_neurite_outgrowth: University of Konstanz (UKN) Leist Lab Neurite Outgrowth Assay in human iPSC-derived immature Dorsal Root Ganglia Neurons (UKN5) (AID 2284070). To be noted: actives raise or lower the signal. Put shortly: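 Thaw, seed on Matrigel (100.000 cells/cm2), dose 1 h later; at 23 h live-stain with H-33342 and calcein-AM for 60 min; image at 24 h. Neurite area fitted bidirectionally vs DMSO.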

Experiment [3] can be described thus: UKN2_HCS_IMR90_neural_migration: University of Konstanz (UKN) Leist Lab Neural Crest Cell Migration Assay in human induced IMR90 Pluripotent Stem Cells (UKN2) (AID 2284204). To be noted: actives raise or lower the signal. Put shortly:
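High-content imaging of calcein-AM and Hoechst stained cells quantifies migration into a stopper-defined gap after 24 h compound exposure. Neural crest cells from IMR90 iPSC migrated 24 h in EGF/FGF N2-S medium before dosing; DMSO baseline.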

Experiment [4] can be described thus: UKN4_HCS_LUHMES_neurite_outgrowth: University of Konstanz (UKN) Leist Lab Neurite Outgrowth Assay in human LUHMES cells (UKN4) (AID 2284206). To be noted: actives raise or lower the signal. Put shortly:
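Human LUHMES cells were differentiated for two days, replated and treated with chemicals for 24 h. Neurite outgrowth was quantified as calcein-stained neurite area by HCS imaging, fitted bidirectionally relative to DMSO.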

A short description of experiment [5]: IUF_NPC1b_proliferation_BrdU_72hr: Leibniz Research Institute for Environmental Medicine (IUF) 72-hour Neural Progenitor Cell Bromodeoxyuridine (BrdU) Proliferation Assay (NPC1b) (AID 2284207). Put shortly: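 Human fetal cortex-derived (GW 16-19) neural progenitor spheres, 0.25-0.35 mm, one per well in EGF/FGF proliferation medium, exposed to compound for 72 h at 37C, pH 7.2-7.6. BrdU incorporation over the final 16 h read by luminescence ELISA, relative to DMSO.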

A short description of experiment [6]: IUF_NPC1a_proliferation_area_72hr: Leibniz Research Institute for Environmental Medicine (IUF) 72-hour Neural Progenitor Cell Proliferation Area Assay (NPC1a) (AID 2284208). A digest of the protocol:
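Proliferation read as increase in sphere area by phase-contrast imaging over 72 h continuous compound exposure (no renewal) of hNPC spheres grown with EGF/FGF at 37C, 5% CO2. Growth-factor withdrawal served as positive control; DMSO as baseline.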

Experiment [7] in a line: IUF_NPC1_viability_72hr: Viability Assessment at 72 hours in the Leibniz Research Institute for Environmental Medicine (IUF) Neural Progenitor Cell Proliferation Assay (NPC1) (AID 2284209). Put shortly: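 Spheres of primary human neural progenitors were plated singly in proliferation medium and treated for 72 h. Mitochondrial reduction of resazurin was then measured by fluorescence and analysed against DMSO controls.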

One may read the AC50 as the concentration at which the activity in the assay is half-maximal. For the compound `Nc1ncn([C@@H]2O[C@H](CO)[C@@H](O)[C@H]2O)c(=O)n1`, the compound was called inactive in experiment [1], in experiment [3], in experiment [6] and in experiment [7]. Also, the half-maximal activity concentration (AC50) in experiment [2] is 10 µM (active); in experiment [4], 13 µM (active); in experiment [5], 0.253 µM (active).

On to `CC1(C)S[C@@H]2[C@H](NC(=O)COc3ccccc3)C(=O)N2[C@H]1C(=O)O`, for which the result in experiment [5], in experiment [6] and in experiment [7] was inactive.
